# FEN1 inh-1 = human FEN1 inhibition; Recombinant FEN1 flap cleavage, fluorescence, 15 min; AID 588795; Potency, µM (titrated, usually from 114 µM), for inactives: at the highest dose activity change, negative = inhibition, hits mostly inhibitors; hit rate 0.35% among 390,000; P39748; also: % is scaled to controls: 0 for no effect and ±100 for the full control effect; nearly all actives have a fitted effect of over 65% in size
#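 Nuclease activity of 10 nM FEN1 was measured after 15 min of room-temperature exposure to titrated compounds, by adding 50 nM flap substrate and reading plates at 0 and 15 min.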
# Chronic BCR inh = chronic active BCR signaling inhibition | ABC-DLBCL IkBa-CBG/CBR reporter, luminescence ratio, 4 h | Potency, µM (doses to about 46.1 µM), for inactives: top-dose activity change, negative = inhibition, usual class: inhibitors | hit rate 0.05% among 340,000 | AID 493014; active = well fitted inhibition curve with a large enough effect in the signal ratio, with a control signal flat, not every such curve was filed as active; inconclusive = small, poorly fitted or top-dose-only effect, or effect the other way, or a change in a side signal; the % refers to the signal ratio;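 also: plate controls were basal doxycycline-induced cells for no effect and cells given 10 µM MG132 for full effect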
#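 Doxycycline induced both beetle luciferases in TMD8 lymphoma cells; IKK-driven degradation limits the IkappaBalpha-fused green signal, while red luminescence normalises for cell number and nonspecific effects. Compounds tested up to 46 uM, 4 hrs.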
# Tb PGK inh = inhibitors of T. brucei phosphoglycerate kinase | P07378 | PGK/GAPDH coupled, Kinase-Glo luminescence, 60 min | Potency, µM (titrated, usually from 57.5 µM), without a hit: top-dose activity change, negative = inhibition, hits mostly inhibitors | hit rate 0.043% among 380,000; also: % is scaled to controls: 0 for no effect and ±100 for the full control effect; nearly all actives have a fitted effect of over 60% in size
# Target sequence (P07378 whole entry, looked up): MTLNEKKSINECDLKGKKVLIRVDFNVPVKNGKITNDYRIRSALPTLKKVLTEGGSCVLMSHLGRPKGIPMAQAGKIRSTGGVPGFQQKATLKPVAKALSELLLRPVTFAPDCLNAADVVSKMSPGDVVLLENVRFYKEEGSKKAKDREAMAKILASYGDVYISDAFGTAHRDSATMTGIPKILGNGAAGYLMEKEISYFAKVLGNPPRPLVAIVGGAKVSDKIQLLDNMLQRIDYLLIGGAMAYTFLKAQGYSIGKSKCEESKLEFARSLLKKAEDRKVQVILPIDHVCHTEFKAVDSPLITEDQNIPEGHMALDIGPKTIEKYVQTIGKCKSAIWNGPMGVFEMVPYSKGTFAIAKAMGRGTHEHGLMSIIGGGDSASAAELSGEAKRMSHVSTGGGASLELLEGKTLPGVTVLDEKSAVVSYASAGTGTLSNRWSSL
#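 Recombinant glycosomal PGK reaction used 1,3-bisphosphoglycerate generated in-well by GAPDH (100nM final) in 100mM TEA pH 7.6, 5mM MgCl2, 0.01% Tween-20. After 60 minutes at room temperature, ATP was read by Kinase-Glo Plus luminescence end-point.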
# Apoferritin bind = binds horse apoferritin like a general anesthetic. P02791. apoferritin/1-aminoanthracene competitive binding, fluorescence. Potency, µM (doses to about 77.5 µM), for inactives: top-dose activity change, negative = displacement, most hits filed as inhibitors. hit rate 0.074% among 350,000. AID 485281; also: % is scaled to controls: 0 for no effect and ±100 for the full control effect; nearly all actives have a fitted effect of over 20% in size
#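 Horse-spleen apoferritin (10 uM) was mixed with 50% saturated 1-aminoanthracene in PBS, exposed to compounds for 10 min at room temperature, and read for fluorescence (ex 380 nm, em 535 nm). Competitive displacement was fitted with a four-parameter Hill equation.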
# Pin1 inhibitor = inhibitors of human Pin1. Q13526. Pin1 FP peptide displacement, HiFluor488, 10 min. hit rate 0.009% among 390,000. Potency, µM (highest dose often 115 µM), inactives show top-dose activity, negative = inhibition, hits mostly inhibitors; active = well fitted inhibition curve with a large enough effect in the polarisation, with a control signal flat, not every such curve was filed as active; inconclusive = small, poorly fitted or top-dose-only effect, or effect the other way, or a change in a side signal; inactive = no such curve, though single readings can be large or run the other way; the % refers to the polarisation; also: % is scaled to controls: 0 for no effect and ±100 for the full control effect
# Target sequence (Q13526 whole entry, looked up): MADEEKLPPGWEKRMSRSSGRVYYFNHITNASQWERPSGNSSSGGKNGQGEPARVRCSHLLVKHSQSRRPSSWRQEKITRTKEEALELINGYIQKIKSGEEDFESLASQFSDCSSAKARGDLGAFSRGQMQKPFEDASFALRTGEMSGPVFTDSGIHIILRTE
# B2AR arrestin = agonists driving beta-arrestin recruitment to human beta2-adrenergic receptor; P07550; beta-arrestin recruitment to beta2AR, cell-based reporter; Potency, µM (titrated, usually from 46.1 µM), without a hit: at the top dose activation, actives largely listed as activators; hit rate 0.02% among 330,000; AID 492947;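 also: 0% = DMSO controls and full agonism = EC100 isoproterenol or metaproterenol; nearly all actives have a fitted effect of over 65% in size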
# FEN1 inh-2 = FEN1 inhibition, cherry-pick retest; AID 720498; FEN1 flap cleavage, TAMRA/BHQ2 fluorogenic DNA substrate; shares compounds with FEN1 inh-1; Potency, µM, hits mostly inhibitors; hit rate 79% among 880; also: nearly all actives have a fitted effect of over 60% in size
# Numbers without * were called inactive; i = inactive; ? = inconclusive; / = not tested or not shown; [ ] = remark or other dose. The list is not random: actives were taken first. Their share in the collection is about 0.45%. Unless noted, calls follow the shape of the dose curve; as a rule, active = well fitted curve in the direction sought with a large enough effect; inconclusive = small, poorly fitted or top-dose-only effect, or another doubt; inactive = no such curve, though single readings can be large; an effect the other way counts as inactive or inconclusive. Potency is read from the fitted curve at half-maximal effect.
SMILES,FEN1 inh-1,Chronic BCR inh,Tb PGK inh,Apoferritin bind,Pin1 inhibitor,B2AR arrestin,FEN1 inh-2
Nc1c(C(=O)O)cnc2c(-c3ccc(Cl)cc3)cnn12,-17%,?,32µM*,-1%,-1%,0%,/
NNC(=O)c1oc2nc(-c3ccco3)cc(-c3ccco3)c2c1N,50µM*,?,-5%,-12%,106%,0%,38*
COc1ccc(OC)c(C2SCCN2S(C)(=O)=O)c1 (stereo not given),-3%,11%,-2%,-1%,-3%,-2%,/
CNc1cccc(S(=O)(=O)N2CCN(S(=O)(=O)c3ccc4c(c3)OCCO4)CC2)c1,/,/,/,/,3%,/,/
O=[N+]([O-])c1ccccc1N=Nc1ccc(O)cc1O,?,/,-14%,/,?,/,/
COCCN=c1scc(-c2ccco2)n1/N=C/c1ccc(O)c(O)c1O,35µM*,6%,-25%,?,?,0%,?
Nc1c(C(=O)O)ccc2c1C(=O)c1ccccc1C2=O,50µM*,?,-14%,-16%,-1%,0%,34*
Cc1nc(Nc2nc(CSc3nc4ccccc4[nH]3)cc(=O)[nH]2)nc2ccccc12,3%,?,-9%,-7%,3%,0%,/
COc1ccccc1NC(=S)N1CCC(c2nc3cc(C)c(C)cc3[nH]2)CC1,13%,-1%,-7%[11.5 µM],-14%,-7%,1%,/
O=C1CCc2cc(S(=O)(=O)Nc3cccc(Br)c3)ccc2N1,/,/,/,/,-2%,/,/
O=[N+]([O-])c1ccccc1-c1ccc(/C=N/n2cnnc2)o1,-15%,-8%,-6%,-12%,1%,-1%,/
O=c1c2ccccc2nc(-c2ccccc2O)n1Cc1ccccc1,/,/,/,/,-7%,/,/
CC(C)(C)n1ncc2c(=O)n(Cc3ccc(SC(F)(F)F)cc3)cnc21,0%,/,/,/,/,/,/
N#Cc1nc(Nc2cc(F)cc(F)c2)nc(Nc2cc(F)cc(F)c2)n1,/,/,/,/,47%,/,/
COc1ccc(-c2nn(-c3ccccc3)cc2C2CC(c3cccs3)=NN2C(=O)CCCC(=O)O)cc1 (stereo not given),-3%,0%,2%,-13%,2%,0%,/
CCN(CC)C(=S)SC1=CCS(=O)(=O)C1,-1%,12%,0%,-11%,2%,0%,/
COC(=O)C(=O)/C=C(\O)c1c(C)cc(C)cc1C,?,1%,i,-15%,-8%,-1%,38*
Cc1cc2c(s1)c1cnn(Cc3ccccc3Cl)c(=O)c1n2C,/,/,/,/,4%,/,/
O=c1nc2c(O)cccn2c2c1c(=O)[nH]c1ccccc12,56µM*,2%,-11%,522%,?,3%,34*
CCOc1cc(Br)cc(/C=C2\SC(=Nc3ccccc3)NC2=O)c1O,-30%,?,-2%,?,4%,0%,/
COc1ccc(/C=N\NC(=O)c2cc(O)c(O)c(O)c2)cc1COc1ccc(C(=O)OCC(C)C)cc1,?,?,-2%,?,?,-1%,34*
CCCCCCNC(=O)N[C@H](C(=O)NCCC[C@H]1CN2C(=NC[C@H]2C)N1CCC(c1ccccc1)c1ccccc1)C(C)O (stereo not given in full),/,18µM*,/,-18%,/,3%,/
COc1ccc(N/C(N)=N/c2nc(C)cc(C)n2)c(OC)c1,-12%,-1%,10%,-8%,1%,0%,/
CC(OC(=O)c1cccc(O)c1)C(=O)N(C)Cc1ccccc1 (stereo not given),-3%,12%,0%,/,3%,0%,/
CC(=O)Nc1cccc(S(=O)(=O)N2CCN(S(=O)(=O)c3ccc4c(c3)OCCO4)CC2)c1,/,/,/,/,1%,/,/
SMILES,FEN1 inh-1,Chronic BCR inh,Tb PGK inh,Apoferritin bind,Pin1 inhibitor,B2AR arrestin,FEN1 inh-2
COc1cc(-c2nnc(COC(=O)c3ccc([N+](=O)[O-])o3)o2)cc(OC)c1OC,/,/,-7%,/,/,/,8.5*
O=[N+]([O-])c1ccc(N/N=C/c2ccc(O)c(O)c2O)c(S(=O)(=O)N2CCOCC2)c1,20µM*,0%,-1%,-20%,?,0%,34*
COc1ccc(OC)c(CNC(=O)c2cc3c(-c4ccc(OC)c(OC)c4)nn(C)c3s2)c1,-14%,/,-7%,63%,15%,/,/
O=C(O)c1ccccc1NS(=O)(=O)c1ccc(NN=Cc2ccccc2F)c([N+](=O)[O-])c1,?,?,?,/,/,0%,76*
CCOC(=O)c1ccc2ncc(C(=O)OCC)c(NCCN(C)C)c2c1,16%,/,-4%,/,-3%,/,/
O=C1c2ccccc2C(=O)N1c1cncc2ccccc12,/,/,/,/,0%,/,/
Oc1ccc(CCNc2c3ccccc3nc3ccccc23)cc1O,18µM*,?,-4%,-10%,0%,1%,3*
O=[N+]([O-])c1ccc(-c2ccc(C=Nc3cccc4ccccc34)o2)cc1,-12%,-1%,-8%,-11%,2%,0%,/
Nc1c(C(=O)N/N=C/c2cccnc2)oc2nc(-c3ccco3)cc(-c3ccco3)c12,-14%,?,-1%,-7%,?,0%,/
COc1cccc2nc3c(C(=O)NCCN(C)C)cccc3cc12,13µM*,/,i,/,?,/,30*
O=S(=O)(c1ccc(Br)cc1)N1CCN(S(=O)(=O)c2ccc3c(c2)OCCO3)CC1,/,/,/,/,-1%,/,/
Cc1ccccc1Nc1nc(N)nc(COC(=O)c2ccccc2)n1,7%,?,i,0%,-1%,0%,/
O=C(O)c1cccc(-c2ccc(/C=c3/sc4nc5ccccc5n4c3=O)o2)c1,13µM*,?,?,-5%,?,5%,76*
Cc1ccc(S(=O)(=O)O/N=C2\CCCc3ccccc32)cc1,15%,2%,i,-16%,5%,0%,/
O=C(N/N=C/c1ccncc1)c1cccc(S(=O)(=O)Nc2ccc(Cl)cc2)c1,?,11%,?,-9%,?,0%,67*
CCNC(=S)N/N=C(\C)c1ccc(Cl)s1,0%,?,3%,-7%,-5%,-1%,/
COc1cc([N+](=O)[O-])cc(/C=C2/SC(=S)N(Cc3ccccc3)C2=O)c1O,16µM*,2%,-18%,?,5%,-1%,21*
O=C1CCc2cc(S(=O)(=O)Nc3ccc(F)c(Cl)c3)ccc2N1,/,/,/,/,1%,/,/
COc1ccc(-c2csc(N3CCC(C(N)=O)CC3)n2)cc1OC,/,/,/,/,6%,/,/
COc1cc(/C=N/NC(=O)NC2CCCCC2)cc(OC)c1O,-1%,?,-6%,-8%,-4%,-1%,/
O=C1CSc2ccc(S(=O)(=O)NCc3ccccc3Cl)cc2N1,0%,-10%,-4%,-8%,-1%,0%,/
CC1(C)N=C(Nc2nc3ccccc3o2)NC2=C1C(=O)CCC2,/,/,/,/,-10%,/,/
COC(=O)c1ccc(OCC(=O)NC2CCCCCC2)cc1,-2%,4%,-6%,?,3%,0%,/
